pCIP destab = p/CIP-EGFP fusion destabilizers, primary screen, fluorescence, F442A cells; 16 h; 0.01% of 290,000 active; decrease of EGFP signal, % at 10 µM; Q05BA5;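 active means EGFP signal decrease of at least 30% at 10 µM or well 3 SD below plate mean, unless failing retest; inactive means the rest, including hits failing retest or dose response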
AHR act = AHR activators, primary screen, cell-based, luminescence, luciferase reporter, human | Aryl hydrocarbon receptor (Homo sapiens), P35869 | AHR-responsive luciferase reporter cells | activation, % at 5 µM | 2.5% of 320,000 active; in the data active means activation above about 47%;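 further: 0% = vehicle wells and 100% = reference agonist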
HIF activator = HIF pathway transcriptional activators, primary screen, cell-based, U2OS HRE-luciferase, luminescence | AID 1910, 2009 | U2OS HRE-luciferase reporter; normalized: DMSO 0%, desferrioxamine 100% | 0.32% of 300,000 active | activation, % at 7.5 µM (by protocol);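 active means mean activation of at least 10% of the iron chelator positive control signal, with at least half of replicates also reaching 10%; inconclusive means mean and replicate majority disagree about reaching 10%; inactive means mean and most replicates under 10%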
PolyA inhibitor = polyadenylation inhibitors in yeast reporter cells, primary screen, luminescence, S. cerevisiae | activity score, % at 12 µM | S. cerevisiae SKY197-pL101 polyadenylation reporter, beta-gal luminescence; efflux-impaired pdr1/pdr3 knockout yeast; score 100 = 6 SD above DMSO | 0.02% of 300,000 active;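 active means lowest replicate activity score at least 50, where 100 means six control SD above control mean; inconclusive means lowest score under 50 but half or more replicates reach 50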;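 further: yeast exposed to compound for 9 h at 30 °C; higher score means more reporter readthrough which indicates perturbed polyadenylation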
Platelet DG rel = inhibitors of platelet dense granule secretion, primary screen, cell-based, MLPCN, human platelets. human platelet-rich plasma, SFLLRN dense granule ATP release, luminescence. 0.22% of 300,000 active. inhibition, %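 (compounds screened at 7.5 µM in platelet-rich plasma)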. AID 1663, 2009;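 active means mean replicate score, as percent of positive control, at or above 50; inconclusive means mean below 50 but at least one replicate at or above 50; inactive means mean and every replicate below 50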
AHR act cf = AHR activators, confirmation, cell-based, luminescence, luciferase reporter, human; human cells, AHR-responsive luciferase reporter; shares compounds with AHR act; activation, % at 9 µM; 87% of 2,300 active; AID 2845, 2010; in the data active means activation above about 49%;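 further: HepG2 hepatoma cells carrying a DRE-driven firefly luciferase reporter; 0% = vehicle wells and 100% = reference agonist wells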
PXR counter = human PXR activators, counter-screen for AHR activator project, cell-based, luciferase luminescence. shares compounds with AHR act. cell-based PXR reporter. activation, % at 11.6 µM. 88% of 2,300 active. AID 434939, 2010; in the data active means activation above about 11%;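 further: human hepatoma DPX-2 cells expressing full-length human PXR; 0% = DMSO and 100% = reference agonist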
Target sequence (O75469 whole entry, looked up): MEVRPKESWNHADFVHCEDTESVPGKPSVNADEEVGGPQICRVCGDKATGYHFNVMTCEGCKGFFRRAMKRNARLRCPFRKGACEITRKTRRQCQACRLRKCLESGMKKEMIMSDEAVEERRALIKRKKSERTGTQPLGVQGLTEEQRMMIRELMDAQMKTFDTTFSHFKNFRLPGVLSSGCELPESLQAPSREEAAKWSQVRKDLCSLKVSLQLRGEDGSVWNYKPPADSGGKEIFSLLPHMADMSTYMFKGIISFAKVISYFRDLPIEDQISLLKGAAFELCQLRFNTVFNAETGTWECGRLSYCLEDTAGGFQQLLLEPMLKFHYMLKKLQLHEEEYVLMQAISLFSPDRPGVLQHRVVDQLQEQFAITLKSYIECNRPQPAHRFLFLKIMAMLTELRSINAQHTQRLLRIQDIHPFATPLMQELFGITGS
Starred values were filed as active, the others as inactive; ? = inconclusive; . = no result shown. This is a sample that favours compounds with a hit; in the whole collection about 2.8% have one here.

SMILES	pCIP destab	AHR act	HIF activator	PolyA inhibitor	Platelet DG rel	others
O=[N+]([O-])c1cc(S(=O)(=O)NCCN2CCOCC2)ccc1Cl	-5	1	0	-22	2
Cc1cc(C)n(-c2nc(-c3cccc(Cl)c3)cs2)n1	-6	109*	2	-7	-25	AHR act cf=101*;PXR counter=22*
Cc1ccc(-c2ccc(/C=N/NC(N)=S)o2)cc1	-9	100*	3	-13	20	AHR act cf=90*;PXR counter=13*
NNC(=O)c1n[nH]c2c1CC(C1CCCCC1)CC2 (stereo unspecified)	.	2	.	.	.
O=C(O)c1ccc(N/N=C/C2=Cc3ccccc3OC2)cc1	-3	122*	3	9	31	AHR act cf=83*;PXR counter=18*
CC(=NCc1ccncc1)C1=C(O)c2ccccc2C1=O	-13	.	.	.	.
COc1ccc2sc(-c3ccc(SC)cc3)c(-c3ccc(O)cc3)c2c1	.	80*	.	.	.	AHR act cf=84*;PXR counter=19*
O=C(Nc1ccccc1OCc1ccccc1)c1ccccc1Br	4	103*	-7	-20	4	AHR act cf=105*;PXR counter=43*
Brc1ccc(-c2noc3c2-c2nc(-c4ccccc4)sc2CC3)cc1	.	10	0	6	-1
Cc1nc(NCCOc2ccccc2)sc1C(=O)Nc1ccccc1	4	88*	1	-19	-3	AHR act cf=145*;PXR counter=47*
O=C(N/N=C/C=C\c1ccccc1[N+](=O)[O-])c1cccnc1	-7	20	0	4	6
CC1(C)CC(NC(=O)c2ccc(Cl)c(S(=O)(=O)N(Cc3ccccc3)c3ccccc3)c2)CC(C)(C)N1	.	3	1	13	0
COc1ccc(N=CC2=C(O)CC(c3ccccc3)CC2=O)c(OC)c1 (stereo unspecified)	1	116*	0	?	-16	AHR act cf=104*;PXR counter=21*
O=C(Nc1ccc(Cl)cn1)c1cc2ccccc2o1	0	110*	-17	-14	-13	AHR act cf=72*;PXR counter=8
S=c1nc2ccccc2c2nc(-c3ccccc3)[nH]n12	10	106*	2	-20	-2	AHR act cf=129*;PXR counter=23*
COc1ccc(-c2oc3ccc(N4CCOCC4)cc3c2C#Cc2ccc(N)cc2)cc1	.	95*	-2	-19	-13	AHR act cf=52*
CCCCN1C2=NC(c3ccccc3)CN2c2ccccc21 (stereo unspecified)	.	4	-1	2	-7
C=CCOn1c(C)c(C(C)=O)c2c3nonc3ccc21	-7	81*	0	-5	-6	AHR act cf=71*;PXR counter=48*
[O-][n+]1c2ccccc2c2n1CCN=C2c1ccc(Cl)cc1	.	102*	1	-13	-2	AHR act cf=115*;PXR counter=12*
O=[N+]([O-])c1ccc(O)c(Nc2ncnc3ccccc23)c1	3	25	0	11	0
COc1ccccc1CN1CCc2c([nH]c3ccccc23)C1	-1	99*	1	4	-4	AHR act cf=90*;PXR counter=27*
CCOC(=O)c1oc2ccccc2c1N	20	82*	3	3	5	AHR act cf=122*
Cc1ccc(/C=N/NC(=O)CSc2nc3ccccc3n2C)s1	-1	108*	0	-1	-1	AHR act cf=92*;PXR counter=52*
O=C(C[C@H]1C/C=C\C[C@@H](Cc2ccc(F)cc2)C(=O)OC[C@@H]2CCCN2C1=O)NCCO	.	0	.	.	.
COCCOC(=O)c1[nH]c2c(c1C)C(=O)CC(c1ccccc1)C2 (stereo unspecified)	-14	115*	0	-7	1	AHR act cf=56*;PXR counter=124*
SMILES	pCIP destab	AHR act	HIF activator	PolyA inhibitor	Platelet DG rel	others
O=C(Nc1ccc(F)cc1)C1CCCN(c2cnccn2)C1 (stereo unspecified)	-11	9	-1	-4	-3
CC(=O)Nc1ccc(/C=C/c2nc(-c3ccccc3O)n[nH]2)cc1	-6	81*	3	-6	-8	AHR act cf=104*;PXR counter=7
COCC1CCN(C(=O)c2cc(COc3ccc4ncccc4c3)on2)CC1	-12	0	-1	-1	3
Cn1cc(C(=O)N/N=C/c2cc(Br)cs2)c2ccccc21	6	50*	3	-1	0
O=C(N/N=C/c1ccc2c(c1)OCO2)c1ccc2c(c1)OCO2	2	115*	3	12	-14	AHR act cf=93*;PXR counter=25*
Cc1nn(CC(=O)OCC(=O)NCCc2ccc(F)cc2)c(C)c1[N+](=O)[O-]	.	1	.	.	.
Cc1ccccc1C(=O)O/N=C(\N)c1ccc([N+](=O)[O-])cc1	-8	15	2	-7	-13
O=C(/C=C\c1cccs1)c1c(O)ccc2ccc(=O)oc12	-10	85*	0	-4	3	AHR act cf=97*
N=C1/C(=C/c2cccn2-c2ccc([N+](=O)[O-])cc2)C(=O)N=C2SC=CN12	-13	3	0	7	-6
Cn1c(SCC(=O)N=Nc2c(O)[nH]c3ccccc23)nc2ccccc21	4	26	0	-13	?
O=C(CCNS(=O)(=O)c1ccccc1)NNC(=O)COc1ccccc1F	.	3	.	.	.
COc1ccc(N2C(=O)C(CC(=O)Nc3ccccc3)N(Cc3ccccn3)C2=S)cc1 (stereo unspecified)	9	1	-1	0	-3
COC(=O)/C(C#N)=C/c1c(N2CCN(c3ccc(OC)cc3)CC2)nc2c(C)cccn2c1=O	-11	32	1	-17	-7
O=C(O)CN1C(=O)/C(=C\c2ccccc2OCc2ccc(Cl)cc2Cl)SC1=S	-11	82*	-2	4	2	AHR act cf=59*;PXR counter=29*
O=C(NC(=S)Nc1ccc(F)c(Cl)c1)C1CC1	-15	93*	1	-7	11	AHR act cf=95*
Cc1ccc(-n2c(C)nc3oc4ccccc4c(=O)c3c2=O)cc1	-20	91*	3	-21	1	AHR act cf=99*;PXR counter=11*
COc1ccc(Nc2nnc(SCC(=O)/C=C3/N(C)c4ccccc4C3(C)C)s2)cc1	-14	9	0	8	-6
Cc1ccc(C(CNC(=O)c2ccco2)N2CCN(C)CC2)cc1 (stereo unspecified)	.	2	1	11	16
Cc1nnc(SCC(=O)N(C)c2c(N)n(Cc3ccccc3)c(=O)[nH]c2=O)n1Cc1ccccc1	-11	0	0	-11	4
O=C(Nc1c(-c2ccccc2)nc2ccccn12)c1ccccc1	0	3	-12	-15	-8
Cc1noc(C)c1CSCC(=O)Nc1ccc(S(=O)(=O)C(F)F)cc1	.	6	-3	-8	1
O=C(Nc1ccon1)Nc1cc(Cl)ccc1Cl	-14	122*	0	6	-8	AHR act cf=101*;PXR counter=11*
COc1ccccc1NC(=O)COC(=O)c1c[nH]c(=O)[nH]c1=O	-19	5	0	6	-10
COc1cccc(C(=O)Nc2nnc(C(C)C)s2)c1	-1	133*	1	-2	8	AHR act cf=0;PXR counter=28*
C=CCc1ccccc1OCCOc1ccc([N+](=O)[O-])cc1/C=N/NC(N)=O	7	111*	0	13	17	AHR act cf=90*;PXR counter=35*
O=[N+]([O-])c1ccc(N/N=C\c2ccccc2OCc2ccccc2)cc1	-12	85*	0	-21	9	AHR act cf=62*;PXR counter=46*
Cc1ncsc1C(=O)Nc1nc2c(s1)CC(C)CC2 (stereo unspecified)	-7	14	2	16	23

Screens deposited in PubChem BioAssay by several laboratories.
